Source: PMC7862700, “An all-to-all approach to the identification of sequence-specific readers for epigenetic DNA modifications on cytosine”

Columns and labels:
Experiment in all cases: DAPPL (digital affinity profiling via proximity ligation, sequencing); 10 mM Tris-HCl pH 7.5, 50 mM NaCl, 1 mM DTT, 4% glycerol, room temperature, 30 min; GST-TFs on glutathione beads, 16-mer random dsDNA library, 0.1% formaldehyde crosslink after washing; high values mean tight binding
Conditions in all cases: protein: recombinant; tags: N-terminal GST; dsDNA, one strand shown
ERF = molecular target: T1, ERF (Homo sapiens, UniProt P50548 1-548)
T1 sequence: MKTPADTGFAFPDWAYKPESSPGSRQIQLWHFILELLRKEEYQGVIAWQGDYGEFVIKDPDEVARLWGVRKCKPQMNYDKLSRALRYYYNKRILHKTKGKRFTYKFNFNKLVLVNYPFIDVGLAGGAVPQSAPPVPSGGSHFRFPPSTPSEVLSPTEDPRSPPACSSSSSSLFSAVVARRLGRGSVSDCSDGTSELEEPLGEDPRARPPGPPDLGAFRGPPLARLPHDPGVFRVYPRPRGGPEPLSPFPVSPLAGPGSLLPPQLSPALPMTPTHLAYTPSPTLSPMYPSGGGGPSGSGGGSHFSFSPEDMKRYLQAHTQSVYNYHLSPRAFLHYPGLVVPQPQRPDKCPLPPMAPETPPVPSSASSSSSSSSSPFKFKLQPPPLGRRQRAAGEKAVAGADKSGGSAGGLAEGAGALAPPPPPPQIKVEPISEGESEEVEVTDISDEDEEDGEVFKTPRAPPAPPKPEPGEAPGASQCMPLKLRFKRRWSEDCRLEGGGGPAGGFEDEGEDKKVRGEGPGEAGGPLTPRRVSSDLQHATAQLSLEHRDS
Procedure, shortened: (§1)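 GST fusions of human transcription factors were expressed in yeast and captured with glutathione beads. Once given DNA barcodes and pooled alongside a tag-only sample, they were incubated for 30 min at room temperature with 200 nmole of a random double-stranded 16-mer DNA library in Tris/NaCl/DTT/glycerol buffer, then washed, crosslinked (0.1% formaldehyde), proximity-ligated, PCR-amplified and sequenced on an Illumina NextSeq500. The binding signal of each hexamer is its read frequency for a factor divided by its frequency for the tag-only sample.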

ETV3L = molecular target: T2, ETV3L (Homo sapiens, UniProt Q6ZN32 1-361)
T2 sequence: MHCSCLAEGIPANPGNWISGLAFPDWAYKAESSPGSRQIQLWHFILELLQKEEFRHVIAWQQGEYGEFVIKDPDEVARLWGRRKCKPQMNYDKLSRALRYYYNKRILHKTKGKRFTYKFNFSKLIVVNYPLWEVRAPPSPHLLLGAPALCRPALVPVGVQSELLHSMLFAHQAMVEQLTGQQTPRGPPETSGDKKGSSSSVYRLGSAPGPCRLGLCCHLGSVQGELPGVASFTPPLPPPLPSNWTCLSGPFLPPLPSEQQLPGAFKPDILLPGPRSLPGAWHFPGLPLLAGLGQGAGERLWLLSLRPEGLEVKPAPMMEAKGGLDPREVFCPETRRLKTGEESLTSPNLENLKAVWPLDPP
Procedure, shortened: as §1

ETS2 = molecular target: T3, ETS2 (Homo sapiens, UniProt P15036 1-469)
T3 sequence: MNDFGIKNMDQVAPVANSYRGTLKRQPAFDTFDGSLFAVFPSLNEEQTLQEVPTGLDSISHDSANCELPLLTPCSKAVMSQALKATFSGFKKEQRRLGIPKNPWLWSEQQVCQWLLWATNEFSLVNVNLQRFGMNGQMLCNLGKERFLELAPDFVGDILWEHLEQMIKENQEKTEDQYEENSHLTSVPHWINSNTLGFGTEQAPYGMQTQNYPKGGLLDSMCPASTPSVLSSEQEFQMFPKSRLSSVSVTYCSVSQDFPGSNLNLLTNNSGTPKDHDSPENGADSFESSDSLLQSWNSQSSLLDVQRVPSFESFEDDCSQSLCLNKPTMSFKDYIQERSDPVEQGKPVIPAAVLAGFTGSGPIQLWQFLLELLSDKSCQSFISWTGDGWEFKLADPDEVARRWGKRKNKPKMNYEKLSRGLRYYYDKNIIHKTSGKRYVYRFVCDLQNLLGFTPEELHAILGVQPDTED
Procedure, shortened: as §1

SPDEF = molecular target: T4, SPDEF (Homo sapiens, UniProt O95238 1-335)
T4 sequence: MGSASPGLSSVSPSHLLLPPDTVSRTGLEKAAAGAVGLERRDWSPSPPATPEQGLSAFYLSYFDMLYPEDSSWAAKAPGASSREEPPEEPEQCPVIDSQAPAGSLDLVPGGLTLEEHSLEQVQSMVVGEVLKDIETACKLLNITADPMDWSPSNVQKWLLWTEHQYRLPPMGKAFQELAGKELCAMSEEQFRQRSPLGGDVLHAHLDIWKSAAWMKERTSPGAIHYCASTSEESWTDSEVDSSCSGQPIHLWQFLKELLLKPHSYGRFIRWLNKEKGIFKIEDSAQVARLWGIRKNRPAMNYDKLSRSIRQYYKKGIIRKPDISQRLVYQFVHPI
Procedure, shortened: as §1

ETV7 = molecular target: T5, ETV7 (Homo sapiens, UniProt Q9Y603 1-341)
T5 sequence: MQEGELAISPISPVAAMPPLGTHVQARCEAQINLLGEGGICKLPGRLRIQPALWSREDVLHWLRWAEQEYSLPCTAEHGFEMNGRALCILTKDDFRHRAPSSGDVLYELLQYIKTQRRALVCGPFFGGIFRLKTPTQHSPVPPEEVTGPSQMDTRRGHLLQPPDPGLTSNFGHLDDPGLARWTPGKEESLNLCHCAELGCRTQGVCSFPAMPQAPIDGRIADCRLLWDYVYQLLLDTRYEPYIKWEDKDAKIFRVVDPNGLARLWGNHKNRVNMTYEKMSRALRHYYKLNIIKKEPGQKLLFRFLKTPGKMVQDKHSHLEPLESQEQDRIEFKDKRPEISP
Procedure, shortened: as §1

ELF5 = molecular target: T6, ELF5 (Homo sapiens, UniProt Q9UKW6-2 1-255)
T6 sequence: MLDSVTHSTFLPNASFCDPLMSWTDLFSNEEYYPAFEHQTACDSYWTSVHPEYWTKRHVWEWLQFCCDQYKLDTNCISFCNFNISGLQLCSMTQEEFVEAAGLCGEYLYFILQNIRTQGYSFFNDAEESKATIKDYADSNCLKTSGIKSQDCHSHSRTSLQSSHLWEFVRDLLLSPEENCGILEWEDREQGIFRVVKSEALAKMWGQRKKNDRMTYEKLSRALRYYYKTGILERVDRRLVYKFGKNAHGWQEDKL
Procedure, shortened: as §1

ETV3 = molecular target: T7, ETV3 (Homo sapiens, UniProt P41162-2 1-143)
T7 sequence: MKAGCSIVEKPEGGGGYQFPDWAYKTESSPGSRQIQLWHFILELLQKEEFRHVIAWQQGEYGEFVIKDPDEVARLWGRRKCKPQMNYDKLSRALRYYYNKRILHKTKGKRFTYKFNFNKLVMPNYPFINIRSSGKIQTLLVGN
Procedure, shortened: as §1

ETV6 = ETV6 (Homo sapiens, UniProt P41212 1-452)
Procedure, shortened: as §1

ETV6, sequence (P41212 whole entry): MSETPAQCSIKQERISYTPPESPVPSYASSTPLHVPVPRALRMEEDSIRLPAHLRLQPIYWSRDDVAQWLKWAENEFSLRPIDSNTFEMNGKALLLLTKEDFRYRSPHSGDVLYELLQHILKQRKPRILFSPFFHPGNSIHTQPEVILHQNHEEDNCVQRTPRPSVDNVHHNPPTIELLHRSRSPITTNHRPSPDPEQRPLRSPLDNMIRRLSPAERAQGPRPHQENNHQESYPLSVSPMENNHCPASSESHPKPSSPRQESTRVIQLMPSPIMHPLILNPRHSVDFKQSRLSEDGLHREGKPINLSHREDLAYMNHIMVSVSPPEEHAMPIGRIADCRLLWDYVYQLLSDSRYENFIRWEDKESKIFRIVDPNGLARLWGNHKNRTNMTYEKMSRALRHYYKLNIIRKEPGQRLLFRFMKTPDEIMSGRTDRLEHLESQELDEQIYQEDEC

Sequence | binding signal (ERF) | binding signal (ETV3L) | binding signal (ETS2) | binding signal (SPDEF) | binding signal (ETV7) | binding signal (ELF5) | binding signal (ETV3) | binding signal (ETV6)
GTGTTC | 1.19 fold enrichment (6-mer frequency, TF over GST control) | 1.14 fold enrichment (6-mer frequency, TF over GST control) | 1.17 fold enrichment (6-mer frequency, TF over GST control) | 1.34 fold enrichment (6-mer frequency, TF over GST control) | 1.11 fold enrichment (6-mer frequency, TF over GST control) | 1.34 fold enrichment (6-mer frequency, TF over GST control) | 1.05 fold enrichment (6-mer frequency, TF over GST control) | 1.09 fold enrichment (6-mer frequency, TF over GST control)
GCGCTC | 1.2 fold enrichment (6-mer frequency, TF over GST control) | 1.19 fold enrichment (6-mer frequency, TF over GST control) | 1.2 fold enrichment (6-mer frequency, TF over GST control) | 1.07 fold enrichment (6-mer frequency, TF over GST control) | 1.04 fold enrichment (6-mer frequency, TF over GST control) | 1.05 fold enrichment (6-mer frequency, TF over GST control) | 1.08 fold enrichment (6-mer frequency, TF over GST control) | 1.02 fold enrichment (6-mer frequency, TF over GST control)
TTTACC | 1.21 fold enrichment (6-mer frequency, TF over GST control) | 1.1 fold enrichment (6-mer frequency, TF over GST control) | 1.28 fold enrichment (6-mer frequency, TF over GST control) | 1.26 fold enrichment (6-mer frequency, TF over GST control) | 1.45 fold enrichment (6-mer frequency, TF over GST control) | 1.2 fold enrichment (6-mer frequency, TF over GST control) | 1.36 fold enrichment (6-mer frequency, TF over GST control) | 1.26 fold enrichment (6-mer frequency, TF over GST control)
TGACCA | 1.31 fold enrichment (6-mer frequency, TF over GST control) | 1.32 fold enrichment (6-mer frequency, TF over GST control) | 1.23 fold enrichment (6-mer frequency, TF over GST control) | 1.24 fold enrichment (6-mer frequency, TF over GST control) | 1.15 fold enrichment (6-mer frequency, TF over GST control) | 1.16 fold enrichment (6-mer frequency, TF over GST control) | 1.23 fold enrichment (6-mer frequency, TF over GST control) | 1.27 fold enrichment (6-mer frequency, TF over GST control)
TCTCCG | 1.38 fold enrichment (6-mer frequency, TF over GST control) | 1.43 fold enrichment (6-mer frequency, TF over GST control) | 1.62 fold enrichment (6-mer frequency, TF over GST control) | 1.65 fold enrichment (6-mer frequency, TF over GST control) | 1.31 fold enrichment (6-mer frequency, TF over GST control) | 1.56 fold enrichment (6-mer frequency, TF over GST control) | 1.66 fold enrichment (6-mer frequency, TF over GST control) | 1.48 fold enrichment (6-mer frequency, TF over GST control)
ATGGTC | 1.45 fold enrichment (6-mer frequency, TF over GST control) | 1.49 fold enrichment (6-mer frequency, TF over GST control) | 1.49 fold enrichment (6-mer frequency, TF over GST control) | 1.35 fold enrichment (6-mer frequency, TF over GST control) | 1.29 fold enrichment (6-mer frequency, TF over GST control) | 1.46 fold enrichment (6-mer frequency, TF over GST control) | 1.55 fold enrichment (6-mer frequency, TF over GST control) | 1.52 fold enrichment (6-mer frequency, TF over GST control)
CCTGGT | 1.37 fold enrichment (6-mer frequency, TF over GST control) | 1.53 fold enrichment (6-mer frequency, TF over GST control) | 1.43 fold enrichment (6-mer frequency, TF over GST control) | 1.69 fold enrichment (6-mer frequency, TF over GST control) | 1.31 fold enrichment (6-mer frequency, TF over GST control) | 1.58 fold enrichment (6-mer frequency, TF over GST control) | 1.49 fold enrichment (6-mer frequency, TF over GST control) | 1.4 fold enrichment (6-mer frequency, TF over GST control)
CGACGA | 1.12 fold enrichment (6-mer frequency, TF over GST control) | 1.13 fold enrichment (6-mer frequency, TF over GST control) | 1.13 fold enrichment (6-mer frequency, TF over GST control) | 1.13 fold enrichment (6-mer frequency, TF over GST control) | 1.11 fold enrichment (6-mer frequency, TF over GST control) | 1.09 fold enrichment (6-mer frequency, TF over GST control) | 1.12 fold enrichment (6-mer frequency, TF over GST control) | 1.17 fold enrichment (6-mer frequency, TF over GST control)
